# Assay outcomes as filed in PubChem.
# HepG2 tox: HepG2 cytotoxicity, counter-screen for TGF-b inhibitors; Potency, µM (doses to about 46.1 µM), for inactives: at the highest dose activity change, negative = cytotoxicity, hits mostly cytotoxic; AID 588856; hit rate 0.76% among 410,000; HepG2 CAGA-GFP viability, ATP luminescence, 18 h
#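 CellTiter-Glo luminescence gave cytotoxicity after 18 hours at 37 degrees C. The cells were HepG2 CAGA-GFP in 1% FBS DMEM, stimulated with 500 pg/mL TGF-beta after compound addition. %Activity was normalised to no-cell wells (complete cell-killing) and DMSO (no toxicity), and curves were fitted and classified.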
# HT1080 IDH1KD tx: HT-1080 IDH1 knockdown cell toxicity (counter line). HT-1080 IDH1 knockdown viability, ATP luminescence, 48 h. Potency, µM (top dose mostly 46.1 µM), for inactives: top-dose activity, negative = toxicity, actives largely listed as cytotoxic. hit rate 2% among 360,000. AID 686971;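 also: 0% = DMSO wells and -100% = cell-free medium wells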
#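 Cytotoxicity counter-line: IDH1KD HT-1080, 48 h, CellTiter-Glo. Curves classed by r2, magnitude and activity.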
# DT40 TDP1 no CPT: qHTS for Inhibitors of human tyrosyl-DNA phosphodiesterase 1 (TDP1): qHTS in cells in absence of CPT | DT40 Tdp1-/- hTDP1 cells, no CPT, ATP luminescence, 48 h | hit rate 15% among 420,000 | Potency, µM (series often up to 46.2 µM), for inactives: at the top dose activity change, negative = growth inhibition, most hits filed as inhibitors; also: % is scaled to controls: 0 for no effect and ±100 for the full control effect; nearly all actives have a fitted effect of over 55% in size
#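 DT40 Tdp1-/-;hTDP1 cells, no CPT (DMSO vehicle only), 400 cells/well; compounds pin-transferred; ≥48 hr, 37 °C; CellTiter-Glo 30 min RT dark, luminescence read.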
# TGFb SMAD3 inh: blocks TGF-b signaling | HepG2 CAGA-GFP TGF-b/SMAD3 reporter, GFP fluorescence, 18 h; TGF-beta stimulated, 500 pg/mL final | Potency, µM (series often up to 46.1 µM), without a hit: at the highest dose activity, negative = inhibition, actives largely listed as inhibitors | hit rate 1.2% among 410,000 | AID 588855; also: % is scaled to controls: 0 for no effect and ±100 for the full control effect; nearly all actives have a fitted effect of over 65% in size
#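 HEPG2 CAGA-GFP cells (1000/well, DMEM with 1% FBS) were pre-incubated 2 h at 37 degrees C, given compound by pin tool, then stimulated with TGF-beta at 500 pg/mL final for 18 h before per-cell GFP fluorescence imaging.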
# TDP1 cell CPT: growth inhibition of DT40 Tdp1-/-;hTDP1 cells with camptothecin (screen for TDP1 inhibitors); chicken DT40 Tdp1-/-;hTDP1 cells + 20 nM CPT, ATP luminescence, 48 h; Potency, µM (titrated, usually from 46.2 µM), inactives show at the top dose activity change, negative = growth inhibition, most hits filed as inhibitors; hit rate 12% among 420,000; also: % is scaled to controls: 0 for no effect and ±100 for the full control effect; nearly all actives have a fitted effect of over 55% in size
#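 Chicken DT40 Tdp1-/- cells stably complemented with human TDP1 were seeded at 400 cells/well in medium containing 20 nM camptothecin, exposed to pin-transferred compounds, and grown at 37 °C for at least 48 hr. Viability was read as ATP luminescence.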
# HT1080-NT tox: kills 2HG-producing HT-1080-NT fibrosarcoma cells; HT-1080-NT fibrosarcoma viability, CellTiter-Glo ATP luminescence, 48 h; Potency, µM (top dose mostly 46.1 µM), for the others: at the top dose activity, negative = less viability, hits mostly cytotoxic; hit rate 1.6% among 360,000; AID 686970;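 also: NT is the 2HG producing partner of a matched IDH1 knockdown line; 0% = DMSO-treated cells and -100% = media-only wells without cells; nearly all actives have a fitted effect of over 55% in size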
#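 HT-1080-NT fibrosarcoma cells (2HG-overproducing), 750 cells/well in RPMI with 5% FBS, dosed after 2 h and incubated 48 h at 37C. CellTiter-Glo luminescence normalized to DMSO and no-cell wells; concentration-response curves fitted and classed.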
# Starred values were filed as active, the others as inactive; ? = inconclusive; · = not tested or not shown. A selection: hits, their analogues and other compounds. The true share with any hit is near 17%. Calls follow the shape of the dose curve; as a rule, active = well fitted curve in the direction sought with a large enough effect; inconclusive = small, poorly fitted or top-dose-only effect, or another doubt; inactive = no such curve, though single readings can be large; an effect the other way counts as inactive or inconclusive. Potency is read from the fitted curve at half-maximal effect.
SMILES,HepG2 tox,HT1080 IDH1KD tx,DT40 TDP1 no CPT,TGFb SMAD3 inh,TDP1 cell CPT,HT1080-NT tox
COc1cccc(-c2cnc3cccnn23)c1,6%,-6%,?,0%,?,-24%
CCOC(=O)Nc1ccc(/C=C/c2ccnc3ccccc23)cc1,-26%,·,13µM*,?,?,·
O=C(NCCc1ccccc1F)C1CC(=O)N(c2ccc3c(c2)OCCO3)C1 (stereo not drawn),-24%,12%,-3%,6%,-6%,8%
COc1cc(CN2CCNC(=O)C2CC(=O)N(C)CCN2CCOCC2)cc(OC)c1 (stereo not drawn),-17%,16%,2%,-3%,0%,15%
CCn1nc(C)c(CNC(=O)c2ccc(OC3CCN(Cc4ccccn4)CC3)cc2)c1C,-6%,-26%,2.9µM*,-6%,6.5µM*,?
CC(C)NC(=O)CSc1nc2ccccc2nc1N1CCCCC1,-2%,·,?,-4%,?,·
COc1ccc(CCNC(=O)c2ccc3nc(N4CCCCC4)sc3c2)cc1OC,-28%,-12%,21µM*,-6%,18µM*,0%
COc1ccccc1-c1nnc(-c2ccc(N3CCOCC3)cc2)o1,-23%,6%,21µM*,-8%,?,4%
CCN(CC)S(=O)(=O)c1cccc(NC(=O)c2ccc(SC)cc2OC)c1,-37%,-18%,7.3µM*,?,26µM*,-7%
CC1=C(C(=O)OC2CCCC2)C(c2ccccc2Cl)CC(=O)N1 (stereo not drawn),-28%,·,13µM*,-68%,16µM*,·
CCOc1ccccc1-c1cc(C(=O)Nc2ccc(C(=O)O)cc2)c2ccccc2n1,-6%,-5%,-28%,0%,?,1%
Cc1cc(C)n(CC(=O)NNC(=O)c2ccc(S(C)(=O)=O)cc2)n1,1%,-4%,-4%,-18%,-5%,-3%
CCCN(C(=O)c1cccs1)c1nnc(-c2ccncc2)s1,-1%,13%,?,17%,-24%,19%
CC(C(=O)NC1CCCC1)N(C(=O)Cn1nnc(-c2ccc(F)cc2)n1)c1ccccc1F (stereo not drawn),-11%,-7%,23µM*,-10%,23µM*,-12%
Cc1cc(C)n(Cc2ccc(NC(=O)c3nn(C)cc3[N+](=O)[O-])cc2)n1,-5%,6.3µM*,2%,?,-3%,10µM*
COc1ccc(CC(=O)Nc2ccc(-c3cn4ccccc4n3)cc2)cc1OC,-15%,?,-16%,?,-8%,?
COc1ccc(NC(=O)CC2C(=O)Nc3ccccc3N2CC(=O)N2CCCC2)cc1 (stereo not drawn),-1%,8%,17%,-3%,3%,2%
CN1C(=S)SC(N(O)C(=O)Nc2ccc(Cl)c(Cl)c2)C1(C)C (stereo not drawn),-38%,?,16µM*,?,21µM*,-29%
CN1C(=O)C(C)(C)c2cc(S(=O)(=O)N3CCCC(C(=O)NCc4ccccc4Cl)C3)ccc21 (stereo not drawn),-15%,-2%,23µM*,-16%,?,-1%
CCN1C(=O)C(CC(=O)Nc2ccc(OC)cc2)N(CCCN2CCN(c3ccc(F)cc3)CC2)C1=S (stereo not drawn),-6%,18µM*,13µM*,5%,23µM*,?
COc1ccc(-c2noc(C3CCCN(C(=O)c4ccc(C)cc4)C3)n2)cc1 (stereo not drawn),12%,16µM*,23µM*,?,23µM*,?
O=C(N/N=C/c1c(Cl)cccc1Cl)c1cccc(F)c1,-19%,12%,0%,18%,1%,12%
Cc1cccc(NC(=O)CN(C)C(=O)c2ccc(N3CCCCCC3)c([N+](=O)[O-])c2)c1C,9%,-13%,18µM*,-4%,23µM*,-29%
COc1ccccc1C(CNC(=O)c1cccc(S(=O)(=O)N2c3ccccc3CC2C)c1)N(C)C (stereo not drawn),-45%,-5%,15µM*,?,?,?
